From PubChem
MenB inh: Mtb MenB enzyme inhibition | P9WNP5 | AID 540299 | inhibition, % (no concentration beside the values) | MenB enzyme assay, absorbance read-out | actives 0.43% (n = 100,000); in the data active = inhibition above about 21%, passing the limit was not always enough
Target sequence (P9WNP5 whole entry, looked up): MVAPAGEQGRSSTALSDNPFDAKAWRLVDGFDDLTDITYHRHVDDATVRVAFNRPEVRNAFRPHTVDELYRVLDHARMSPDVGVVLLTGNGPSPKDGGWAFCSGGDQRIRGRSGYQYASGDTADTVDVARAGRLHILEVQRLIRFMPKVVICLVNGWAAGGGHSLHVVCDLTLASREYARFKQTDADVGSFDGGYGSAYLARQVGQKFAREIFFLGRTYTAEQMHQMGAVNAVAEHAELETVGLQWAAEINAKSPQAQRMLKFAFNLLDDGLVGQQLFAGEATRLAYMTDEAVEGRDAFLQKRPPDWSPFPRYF
Polio RdRp inh: poliovirus RNA polymerase inhibition | P03300 | actives 0.66% (n = 150,000) | poliovirus polymerase elongation, fluorescence polarization; hits give low values | AID 588519 | % elongation, % (compound at 16.7 µg/mL); in the data active = % elongation below about 90%
MbtI inh: inhibitors of Mycobacterium tuberculosis siderophore enzyme MbtI | P9WFX0 | purified MbtI enzyme, fluorescence intensity read-out | inhibition, % (no concentration beside the values) | actives 0.89% (n = 100,000) | AID 493033; in the data active = inhibition mostly above about 56%, no sharp cut-off; inactive = mostly below about 77%
* = called active by the depositor; / = no result given. Hits are enriched below; roughly 1.5% of the tested compounds scored in any of these assays.

SMILES	MenB inh	Polio RdRp inh	MbtI inh
CCOC(=O)c1c(NC(=O)c2cc(-c3ccccc3OC)on2)sc(C)c1C	/	73*	/
Cc1ccc(C(=O)CSC2=NCCCCC2)cc1	33*	93	16
CC1CCN(Cc2ccc(NC(=O)CCc3nc(C4=CCN(C)CC4)no3)cc2)CC1	-34	99	19
CC(=O)Nc1ccc(S(=O)(=O)N(C)CC(=O)OCc2c(C)noc2C)cc1	11	101	8
CCc1ccc(S(=O)(=O)c2nnn3c2nc(NCc2ccccc2)c2cc(Cl)ccc23)cc1	/	104	/
CC(O)c1ccc(Oc2ccc(C(C)O)cc2)cc1 (stereo not given)	-30	102	9
CC(=O)N1C(=O)/C(=C2\SC(=S)N(C(C)C(=O)O)C2=O)c2ccccc21 (stereo not given)	34*	103	9
CC(=O)Oc1c(Br)cc2oc(=O)sc2c1Br	-65	99	91*
Cc1cccc(NC(=O)c2c(NC(=O)C(F)(F)F)sc3c2CCCCC3)c1	/	105	/
COc1cccc2c(CCN)c[nH]c12	6	89*	/
Cc1cc(C(F)(F)F)nc(SCCNC(=O)c2ccccc2F)n1	-3	104	2
CCC1CCCCN1c1ncnc2c1nnn2Cc1ccccc1Cl (stereo not given)	0	101	4
O=C(O)C(C(=O)/C=C/c1ccccc1)=C1SCS1	-76	106	89*
CC(=O)N1CC(O)C[C@H]1C(=O)O (stereo not given in full)	-22	103	0
Cc1ccc(S(=O)(=O)c2ccccc2)cc1S	-12	62*	/
COc1ccc(Cc2nn3c(-c4ccccc4Br)nnc3s2)cc1	-34	102	-4
CCc1cc2c(=O)n(NC(=S)NC)cnc2s1	-8	101	2
OC(CNCc1ccc(Cl)cc1)COc1ccc(F)cc1Cl (stereo not given)	/	104	0
CC1CCCCN1C(=O)CN(c1nccs1)S(=O)(=O)c1ccccc1 (stereo not given)	-35	123	2
C=CCn1c(C)cc(C(=O)CN2NS(=O)(=O)c3ccccc3C2=O)c1C	6	102	-26
O=S(=O)(Nc1ccc(C(O)(C(F)(F)F)C(F)(F)F)cc1)c1ccccc1	/	103	-10
Oc1ccc(C(=S)N2CCOCC2)cc1	-7	101	52
O=C(CN1CCCCC1)NC1CC2CCC1C2 (stereo not given)	8	101	-2
NCC(=O)NCc1ccco1	-24	104	-11
COc1ccc2nc(N(Cc3cccnc3)C(=O)c3ccco3)sc2c1	/	109	/
SMILES	MenB inh	Polio RdRp inh	MbtI inh
COc1ccc(-c2cn3c(n2)CCC3)cc1	/	101	-8
Cc1cc(C)cc(NC(=O)C(Sc2nnc(C)n2C2CC2)c2ccccc2)c1 (stereo not given)	-10	98	-7
S=C1NCN(CCc2ccccc2)CN1CC1CCCO1 (stereo not given)	-23	103	-7
O=C1C(Cc2ccc(F)cc2)S/C(=N/N=C/c2cccnc2)N1Cc1ccco1 (stereo not given)	-12	104	0
COC(=O)c1ccc(NC(=O)C(C)Sc2nc3c(c(=O)[nH]2)CCCC3)cc1 (stereo not given)	-6	102	81*
COC(=O)c1cc2nc(-c3ccc(F)cc3)cc(C(F)(F)F)n2n1	-15	87*	/
CCN(CC)CCCn1c(SCc2nc3sc4c(c3c(=O)[nH]2)CCC4)nc2ccccc2c1=O	15	120	2
CC(C)(C(=O)Nc1ccc2c(c1)OCO2)C(=O)Nc1ccc2c(c1)OCO2	41*	103	4
CCOC(=O)N1CCc2c(sc3c2c(=O)n(CCc2ccccc2)c(=O)n3Cc2c(F)cccc2Cl)C1	/	106	/
CCCSCCCNC(=O)c1cc2n(n1)CCCN(Cc1ccc(C)cc1)C2=O	/	112	/
Cc1cc(C)nc(SCC(=O)OCN2C(=O)c3ccccc3C2=O)n1	-16	103	-10
COc1cc(NCCCC(C)N)c2ncccc2c1 (stereo not given)	-9	35*	5
CCc1nnc(NC(=O)C2CCCCC2)s1	-19	101	100*
O=C(O)C(c1ccccc1)n1cnnn1 (stereo not given)	-30	102	5
O=c1[nH]cnc2c1cnn2-c1ccc(C(F)(F)F)cn1	/	99	41
Cc1csc(CC(N)=S)n1	-56	102	98*
O=C1c2ccccc2C(=O)c2c1oc1c3c(ccc21)OCN(C1CCS(=O)(=O)C1)C3 (stereo not given)	-8	87*	-5
CNC(=S)N/N=C(\C)c1ccc(N2CCCCCC2)cc1	-65	100	-3
CN(C)c1nc(C2CC2)nc2c1nnn2Cc1ccccc1Cl	38*	104	7
CCCCN(Cc1ccccc1)C(=O)C1CCN(Cc2cccc(O)c2)CC1	-3	103	/
CN1CCN(CC(=O)Nc2ccc(C(=O)NCC3CCCO3)cc2)CC1 (stereo not given)	-41	103	4
O=C(O)CCCN=C1NC2(CCCC2)Cc2ccccc21	-17	108	/
CCCOc1ccc(-c2nc(N3CCCCC3)c3ccccc3n2)cc1	/	105	/
COC(=O)c1ccc(/C=C2/NC(=O)NC2=O)cc1	12	100	20
Cc1ccccc1Nc1nc(N)nc(COC(=O)Cc2c[nH]c3ccccc23)n1	-2	108	-9
SMILES	MenB inh	Polio RdRp inh	MbtI inh
O=C(COC(=O)C1CCC1)Nc1ccc(F)c(Cl)c1	-12	104	35
CC(=O)Nc1ccc(NC(=O)C2(c3ccccc3)CCCC2)cc1	-5	104	-1
Cc1cc(C(C)(C)C)ccc1OCC(N)=O	/	100	0
COC(=O)c1ccc(C(=S)NCC(OC)OC)cc1	-61	79*	87*
Cc1sc(NC(=O)Cn2nc(C(F)(F)F)cc2C)c(C(N)=O)c1C	3	68*	/
O=C(O)CCC(=O)c1ccc(Br)cc1	/	90*	-11
CC(C)C(=O)Nc1nnc(-c2ccccc2)s1	-7	87*	/
Cc1cc(=O)oc2c(/C=N/c3ccccn3)c(O)ccc12	-23	88*	32
CCCCN(C)C(=O)c1ccc2c(c1)N(Cc1ccc(F)cc1)C(=O)c1ccccc1S2(=O)=O	/	100	/
Cc1n[nH]c(C)c1NC(=O)CSc1nnc(-c2ccoc2C)n1-c1ccccc1	-18	104	4
Cc1[nH]n(-c2ccccc2)c(=O)c1N=O	-49	102	18
CCc1ccc(NC(=O)NC2CCN(Cc3ccccc3)CC2)cc1	-34	103	-11
CCC(C)NS(=O)(=O)c1ccc(S(=O)(=O)N(Cc2ccc(C)o2)C2CCCC2)cc1 (stereo not given)	33*	102	-2
CCNC(=O)c1c(O)c2ccccc2n(CC)c1=O	6	104	27
O=C(c1cc(S(=O)(=O)N2CCCCC2)ccc1N1CCCC1)N1CC=C(c2ccccc2)CC1	-9	102	14
COc1ccc(C(CC(=O)Nc2ccc3c(c2)OCO3)N2Cc3ccccc3C2=O)cc1 (stereo not given)	-2	101	-16
CCOC(=O)c1[nH]c2ccc(OC)cc2c1N=C(C)N(C)C	11	100	5
CC1CCN(S(=O)(=O)c2ccc3[nH]c(=O)cc(C(=O)NCCCN4CCOCC4)c3c2)CC1	-10	99	22
Cc1oc2c(c1C(=O)NCc1ccccc1)C(=O)c1ccccc1C2=O	-2	101	13
COc1ccc(-c2nc(CSCC(=O)NCc3ccccc3Cl)c(C)o2)cc1OC	/	102	/
